From the supplement of paper PMC3334620
Whole data set: some 33,000 sequences, median “E-score (-0.5 to 0.5)” near -0.054, cut for the highest 2% near 0.35. Many of the other results were omitted from the sample, so the highest values are more common in it than they were.

These sequences were tested against T1, Stb5 (UniProt P38699) (assay: PBM E-score (8-mer binding enrichment) (E-score (-0.5 to 0.5)); higher = stronger / more preferred TF binding). Conditions: protein concentration: 200 nM; construct: GST-full length.
T1 sequence: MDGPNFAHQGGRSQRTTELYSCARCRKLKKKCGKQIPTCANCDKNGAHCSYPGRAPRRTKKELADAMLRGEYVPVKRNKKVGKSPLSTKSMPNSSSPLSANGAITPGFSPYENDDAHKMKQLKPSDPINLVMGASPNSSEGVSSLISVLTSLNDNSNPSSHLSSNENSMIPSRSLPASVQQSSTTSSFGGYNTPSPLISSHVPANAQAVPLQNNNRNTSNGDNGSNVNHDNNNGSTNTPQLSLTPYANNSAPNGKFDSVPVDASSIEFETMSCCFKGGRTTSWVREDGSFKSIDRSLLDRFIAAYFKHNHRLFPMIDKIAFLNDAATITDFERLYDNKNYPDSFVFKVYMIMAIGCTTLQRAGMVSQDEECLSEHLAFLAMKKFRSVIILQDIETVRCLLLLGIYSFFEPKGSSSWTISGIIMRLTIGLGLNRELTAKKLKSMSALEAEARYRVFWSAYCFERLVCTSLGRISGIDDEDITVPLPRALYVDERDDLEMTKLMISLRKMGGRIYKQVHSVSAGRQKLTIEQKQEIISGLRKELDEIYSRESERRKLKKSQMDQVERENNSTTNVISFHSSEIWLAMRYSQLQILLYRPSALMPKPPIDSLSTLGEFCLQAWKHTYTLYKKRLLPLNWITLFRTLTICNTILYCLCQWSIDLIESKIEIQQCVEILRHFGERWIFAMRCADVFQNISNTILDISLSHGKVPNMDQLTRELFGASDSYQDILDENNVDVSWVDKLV
How it was run: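 E-scores (a modified Wilcoxon-Mann-Whitney statistic) were assigned by the Universal PBM Analysis Suite to every ungapped eight-base word pooled with its reverse complement. The input came from universal all-10-mer Agilent arrays made double-stranded by primer extension and probed with GST-tagged yeast transcription factors at about 100-200 nM. Fluorescent anti-GST detected bound protein, and masliner normalised the scans.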

Sequence	PBM E-score
AATATATT	0.208
TGTCTTAA	0.00631
ATTGTCCC	0.0499
TCGAAACA	-0.233
AACACCGA	0.479
CACCGGGG	0.33
CACAGCTA	-0.125
GATAGGTA	-0.0734
AAATAGAT	0.104
GTCTTAAA	0.179
GCGGGGGA	0.261
GCCCCCAC	0.0261
CTAAGGCC	0.262
GCTCTGAA	-0.166
ACGCTTTC	-0.205
CGGCAGTC	0.11
GGACTCAC	0.0404
CATGTGGG	-0.114
CGGAAGTC	0.204
CGGTGTTC	0.399
CAACACTG	-0.305
GACCAAAC	-0.0734
ATATCCGG	0.294
AGGGAGAC	-0.0822

Sequence	PBM E-score
TGAGTTAA	-0.155
CCCGACCC	0.247
GGGCGGAC	0.408
AAACTCCG	0.463
GGCGGTAA	0.385
ACGGCAAG	-0.121
GCCACCGC	0.335
ATCTCTGA	-0.172
AAACGAAG	-0.0773
AACGACAG	-0.205
CCTTGACA	-0.071
CGGTGTAG	0.323
AGGCCCGA	0.314
ATAAGGGG	-0.0458
TCAGTTCA	-0.229
CGCGGACA	0.315
ATGGTCTA	-0.23
CAGCCATA	-0.263
GGTCGGAA	0.251
TGCGGTAA	0.278
ATAGACCA	-0.188
GTCATTGA	-0.109
AACGGACC	0.38
AGATCCAC	-0.00803

Sequence	PBM E-score
AGCGCCGC	0.41
ATCTCCAC	0.0569
CTATCCGA	0.0404
ACGGGCCA	0.169
CCCGTCGC	0.25
GGGGTTAC	0.397
ATGAAACG	0.067
CATGCCCG	0.122
GATCGGAA	0.133
CCCACCGC	0.221
CTCCACAG	-0.313
GGGCGCTA	0.0264
CGAAATTA	-0.0454
ACCTCCAG	-0.188
AGGTCCGA	0.412
GTTTCTAA	0.0616
TACACCAA	-0.128
CAATGGCC	0.0847
ATAAGTAC	0.133
ACACCGGA	0.402
GCATGAGC	-0.0601
TGGAGACA	-0.254
CCCGGTGC	0.315
GCCTCACA	-0.212

Sequence	PBM E-score
GGCCTAGA	-0.147
GGCCGACA	0.327
AGCACCAG	-0.177
AAACCCGT	0.318
GCCCAAAC	-0.0152
ACGGTACC	0.283
GAATAAGA	0.0303
CGGTGAAG	0.12
CTGACAGA	-0.0917
ATGCCCGG	0.318
AGCTATTA	-0.041
CACTACTA	-0.117
AATGCCGG	0.401
CCGACAGC	0.341
CTCCCCGA	0.225
CGGTCCTA	0.448
GTTTGGGA	-0.2
CACCACCG	0.21
ACTGTTAC	-0.163
ATGTCCCC	0.224
ACGTCCGC	0.367
CATAGAGG	-0.173
ATAAGTCC	0.443
AATCTCCT	-0.0106

Sequence	PBM E-score
GAGCGGCC	0.293
ACCGGGGC	0.359
CGGCGGCC	0.242
ATCCCCCG	0.292
AGCCATAC	-0.269
AGCGCCGA	0.342
ACTACCGC	0.329
AAAACACG	-0.0278
CGGGGATA	0.478
ACGCCGGA	0.343
TGGTGACA	0.0421
CGACCGCC	0.255
CCACCGCG	0.3
AGCTGTGA	-0.266
AGATAACA	-0.0529
AAACCCGG	0.395
ACCGGTGC	0.377
AATGTAGT	-0.128
TGTATGAA	0.0366
CCCCGGGC	0.265
AGCGGACT	0.39
ATTCCCGA	0.379
ACGCCTCT	-0.306
GCCGGACC	0.281

Sequence	PBM E-score
ATACCGCA	0.325
TGTAGCAA	-0.0607
ACCGTCCA	0.242
CGAACCCG	0.103
CAGCTCCG	0.136
CCCCCGAA	0.213
CTCCGTCA	0.297
GACACCCC	0.014
GAGTTCGC	0.0473
GACCGCTA	0.359
ATTACCGC	0.419
ACCGCTCC	0.323
ACGGTGTA	0.348
GAACGTTC	-0.114
CGGCCGAC	0.205
CCTGGTCG	0.0613
ACGGTCAA	0.126
AAGCACCG	0.457
GGCCGGAC	0.331
